Among all 200,000 compounds or so, about 720 (0.36%) were called active. Not shown: some 8% with an inconclusive outcome. Calls follow the shape of the dose curve; as a rule, active = well fitted activation curve with a large enough effect; inconclusive = small, poorly fitted or top-dose-only effect, or effect the other way, or another doubt; inactive = flat fitted curve, though single readings scatter. This is one part of the list.
Potency is read from the fitted curve at half-maximal effect.

For this assay, the target named is Lysosomal alpha-glucosidase (Homo sapiens) (UniProt P10253). Description: qHTS Assay for Activators of Human alpha-Glucosidase as a Potential Chaperone Treatment of Pompe Disease. Also: nearly all actives have a fitted effect of over 80% in size. The note with it: purified enzyme, 4-MU-alpha-glucoside fluorescence, 20 min; series mostly up to 76.9 µM. A digest of the protocol: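 Compounds titrated up to 77 uM against 4 nM enzyme and 400 uM methylumbelliferyl substrate at room temperature, 20 min, pH 5.0. Basic stop, then 4-methylumbelliferone fluorescence (365/440 nm) normalized to no-enzyme and enzyme controls; Hill-equation AC50.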
In general terms: qHTS replaces the single test concentration by a dilution series.
Turning to `COc1ccc2cc3cc(C(=O)NCCCN4CCOCC4)oc3nc2c1`, the Potency is 35.5 µM (active).

As to `CCN1CCN(CCCNC(=O)c2cc3cc4ccc(OC)cc4nc3o2)CC1`, the Potency is 35.5 µM (active).

As for `CCCSc1nc2sc3c(c2c(=O)[nH]1)CCN(Cc1ccccc1)C3`, the Potency was 31.6 µM (active).

For the molecule `COC(=O)c1ccncc1N`, the Potency was 35.5 µM (active).

In the case of `COC(=O)c1sc2ccccc2c1N`, the Potency was 39.8 µM (active).

On to `COC(=O)c1sc2cnccc2c1N`, for which the Potency is 35.5 µM (active).

In the case of `Cc1ccc(S(=O)(=O)c2c(N)n(CC3CCOC3)c3nc4ccccc4nc23)cc1` (configuration not stated), the Potency is 35.5 µM (active).

`Cc1ccc(-n2c(N)c(S(=O)(=O)c3ccccc3)c3nc4ccccc4nc32)cc1`: the Potency is 25.1 µM (active).

Turning to `Cc1cccc(S(=O)(=O)c2c(N)n(-c3ccccc3)c3nc4ccccc4nc23)c1`, the Potency was 35.5 µM (active).

As to `Cc1ccc(S(=O)(=O)c2c(N)n(CCCO)c3nc4ccccc4nc23)cc1`, the Potency is 35.5 µM (active).

`Cc1ccc(S(=O)(=O)c2c(N)n(C)c3nc4ccccc4nc23)cc1`: the Potency is 25.1 µM (active).

With `Nc1c(S(=O)(=O)c2ccccc2)c2nc3ccccc3nc2n1C1CC1`, the Potency is 28.2 µM (active).

For the molecule `Nc1c(S(=O)(=O)c2ccccc2)c2nc3ccccc3nc2n1CCN1CCOCC1`, the Potency was 39.8 µM (active).

For the molecule `Nc1c(S(=O)(=O)c2ccccc2)c2nc3ccccc3nc2n1Cc1ccco1`, the Potency was 28.2 µM (active).

Take `COCCCn1c(=NC(=O)c2ccncc2)c(C#N)cc2c(=O)n3cccc(C)c3nc21`: the Potency was 35.5 µM (active).

Regarding `COCCCn1c(=NC(=O)c2ccccc2)c(C#N)cc2c(=O)n3cccc(C)c3nc21`, the Potency is 39.8 µM (active).

For the molecule `Cc1cccn2c(=O)c3cc(C#N)c(=NC(=O)c4ccncc4)n(CCCOC(C)C)c3nc12`, the Potency is 35.5 µM (active).

With `CCC12OC(=N)C(C#N)(C1C)C(C#N)(C#N)C(c1ccccc1)O2` (configuration not stated), the Potency is 39.8 µM (active).

For the molecule `CCC1OC2(C)OC(=N)C1(C#N)C(C#N)(C#N)C2c1ccccc1` (configuration not stated), the Potency was 35.5 µM (active).

`CC(=O)Nc1ccc(S(=O)(=O)C(C#N)c2nc3ccccc3nc2NCCO)cc1` (configuration not stated): the Potency was 35.5 µM (active).

Turning to `CC(=O)Nc1ccc(S(=O)(=O)C(C#N)c2nc3ccccc3nc2NCCCO)cc1` (configuration not stated), the Potency is 31.6 µM (active).

For the molecule `Cc1ccc(S(=O)(=O)NC(C(=O)Oc2cc3oc(=O)cc(C)c3cc2Cl)C(C)C)cc1` (configuration not stated), the Potency was 31.6 µM (active).

For the molecule `Cc1ccc(S(=O)(=O)NC(C(=O)Oc2ccc3ccc(=O)oc3c2)c2ccccc2)cc1` (configuration not stated), the Potency was 35.5 µM (active).

`Cc1ccc(S(=O)(=O)NC(C(=O)Oc2ccc3c(C)c(Cl)c(=O)oc3c2)c2ccccc2)cc1` (configuration not stated): the Potency was 28.2 µM (active).

On to `O=C(Oc1ccc2ccc(=O)oc2c1)C1CCCCC1`, for which the Potency was 35.5 µM (active).

As to `CC(C)(C)OC(=O)NCCC(=O)Oc1ccc2ccc(=O)oc2c1`, the Potency is 35.5 µM (active).

Regarding `CC(NC(=O)OC(C)(C)C)C(=O)Oc1ccc2ccc(=O)oc2c1` (configuration not stated), the Potency is 31.6 µM (active).

For the molecule `CCOC(=O)CCc1c(C)c2ccc(O)cc2oc1=O`, the Potency was 35.5 µM (active).

In the case of `Cc1c(CCC(=O)O)c(=O)oc2cc(O)ccc12`, the Potency is 35.5 µM (active).

On to `Cc1cccc(C(=O)N=c2c(C#N)cc3c(=O)n4cccc(C)c4nc3n2Cc2ccco2)c1`, for which the Potency was 35.5 µM (active).

Regarding `Cc1ccccc1C(=O)N=c1c(C#N)cc2c(=O)n3cccc(C)c3nc2n1Cc1ccco1`, the Potency was 35.5 µM (active).

For `Fc1ccc(N2N=C(c3cccs3)CC2c2ccco2)c(F)c1` (configuration not stated), the Potency was 31.6 µM (active).

Turning to `Clc1ccc(N2N=C(c3cccs3)CC2c2ccco2)cc1` (configuration not stated), the Potency was 35.5 µM (active).

On to `O=c1oc2ccccc2c2c1SC(C(F)(F)F)C2` (configuration not stated), for which the Potency is 31.6 µM (active).

On to `COc1ccc(C2CC(c3ccccc3)=NN2c2ccc(Cl)c(C(=O)O)c2)cc1` (configuration not stated), for which the Potency is 28.2 µM (active).

With `NS(=O)(=O)c1ccc(N2N=C(c3ccc(Br)cc3)CC2c2ccc(F)cc2)cc1` (configuration not stated), the Potency is 31.6 µM (active).

For the molecule `NS(=O)(=O)c1ccc(N2N=C(c3ccccc3)CC2c2ccccc2)cc1` (configuration not stated), the Potency is 31.6 µM (active).

With `O=S(=O)(O)c1ccc(N2N=C(c3ccccc3)CC2c2ccccc2)cc1` (configuration not stated), the Potency was 35.5 µM (active).

As for `CCc1ccc(C2=NN(c3ccc(S(N)(=O)=O)cc3)C(c3ccc(F)cc3)C2)cc1` (configuration not stated), the Potency was 31.6 µM (active).

On to `NS(=O)(=O)c1ccc(N2N=C(c3ccccc3)CC2c2ccc(F)cc2)cc1` (configuration not stated), for which the Potency is 31.6 µM (active).

For the molecule `NS(=O)(=O)c1ccc(N2N=C(c3ccccc3)CC2c2cccc(F)c2)cc1` (configuration not stated), the Potency is 35.5 µM (active).

As for `COc1ccc(C2CC(c3ccccc3)=NN2c2ccc(S(N)(=O)=O)cc2)cc1OC` (configuration not stated), the Potency is 31.6 µM (active).

Values taken from PubChem BioAssay AID2242 (National Center for Advancing Translational Sciences (NCATS), 2010).
